Data on one sequence can be found in PMC7862700, “An all-to-all approach to the identification of sequence-specific readers for epigenetic DNA modifications on cytosine”.

What all share (test): DAPPL (digital affinity profiling via proximity ligation, sequencing); 10 mM Tris-HCl pH 7.5, 50 mM NaCl, 1 mM DTT, 4% glycerol, room temperature, 30 min; GST-TFs on glutathione beads, 16-mer random dsDNA library, 0.1% formaldehyde crosslink after washing; high values mean tight binding
In one assay the target is T1, FEV (Homo sapiens, UniProt Q99581 1-238).
T1 sequence: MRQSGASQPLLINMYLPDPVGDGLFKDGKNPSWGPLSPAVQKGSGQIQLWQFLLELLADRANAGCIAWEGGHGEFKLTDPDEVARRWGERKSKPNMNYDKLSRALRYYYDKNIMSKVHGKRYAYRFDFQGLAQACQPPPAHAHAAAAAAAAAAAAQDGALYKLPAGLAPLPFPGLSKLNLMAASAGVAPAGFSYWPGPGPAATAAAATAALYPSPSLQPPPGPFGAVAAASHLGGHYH
The following applies: protein: recombinant; tags: N-terminal GST; dsDNA, one strand shown. In outline:
(§1)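 Each value of binding signal is a hexamer's read frequency for a factor divided by the same hexamer's frequency in the tag-only sample. Barcoded, bead-captured GST fusions of human transcription factors made in yeast were pooled with that sample and incubated with 200 nmole of a random double-stranded 16-mer DNA library in Tris/NaCl/DTT/glycerol buffer at room temperature for 30 min. Washing, 0.1% formaldehyde crosslinking, proximity ligation, PCR and Illumina NextSeq500 sequencing followed.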

The target of another assay is ETV5 (Homo sapiens, UniProt P41161 1-510). The following applies: protein: recombinant; tags: N-terminal GST; dsDNA, one strand shown. In outline: as §1
For the next assay, the target named is HSF1 (Homo sapiens, UniProt Q00613 1-529). Conditions: protein: recombinant; tags: N-terminal GST; chain copies: 3; dsDNA, one strand shown. In outline: as §1
The next assay concerns the target T2, SPIC (Homo sapiens, UniProt Q8N5J4 1-248).
T2 sequence: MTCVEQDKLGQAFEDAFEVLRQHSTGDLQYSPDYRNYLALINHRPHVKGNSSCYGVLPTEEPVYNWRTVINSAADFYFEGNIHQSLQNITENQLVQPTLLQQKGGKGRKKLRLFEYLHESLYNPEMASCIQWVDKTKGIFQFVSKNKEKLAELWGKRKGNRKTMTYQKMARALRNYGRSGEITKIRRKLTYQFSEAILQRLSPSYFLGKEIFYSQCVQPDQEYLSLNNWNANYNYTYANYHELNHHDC
The following applies: protein: recombinant; tags: N-terminal GST; dsDNA, one strand shown. In outline: as §1

A further assay deals with ELF4 (Homo sapiens, UniProt Q99607 1-663). The following applies: protein: recombinant; tags: N-terminal GST; dsDNA, one strand shown. In outline: as §1
In the next assay the target is T3, ELK4 (Homo sapiens, UniProt P28324-2 1-405).
T3 sequence: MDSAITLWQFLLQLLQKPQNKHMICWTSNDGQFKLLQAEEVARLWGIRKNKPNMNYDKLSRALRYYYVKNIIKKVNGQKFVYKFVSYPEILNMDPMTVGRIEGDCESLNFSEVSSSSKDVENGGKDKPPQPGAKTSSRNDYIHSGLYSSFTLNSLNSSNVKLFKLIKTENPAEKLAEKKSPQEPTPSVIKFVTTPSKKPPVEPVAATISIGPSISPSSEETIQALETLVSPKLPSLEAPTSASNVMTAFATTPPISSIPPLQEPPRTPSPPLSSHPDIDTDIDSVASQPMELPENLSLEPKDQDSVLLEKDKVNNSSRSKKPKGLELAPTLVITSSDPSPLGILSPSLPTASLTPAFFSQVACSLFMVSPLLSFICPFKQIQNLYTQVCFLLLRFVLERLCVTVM
The following applies: protein: recombinant; tags: N-terminal GST; dsDNA, one strand shown. A digest of the protocol: as §1

In the next assay the target is T4, ETV2 (Homo sapiens, UniProt O00321 1-342).
T4 sequence: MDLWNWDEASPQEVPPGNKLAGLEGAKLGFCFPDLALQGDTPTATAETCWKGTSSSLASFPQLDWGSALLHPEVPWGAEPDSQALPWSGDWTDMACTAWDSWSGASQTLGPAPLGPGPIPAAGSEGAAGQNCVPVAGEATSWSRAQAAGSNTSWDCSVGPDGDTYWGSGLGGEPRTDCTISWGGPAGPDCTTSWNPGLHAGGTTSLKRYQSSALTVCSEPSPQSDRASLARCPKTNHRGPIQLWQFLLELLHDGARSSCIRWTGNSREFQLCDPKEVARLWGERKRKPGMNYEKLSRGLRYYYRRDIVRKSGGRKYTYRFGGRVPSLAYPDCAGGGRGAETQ
The following applies: protein: recombinant; tags: N-terminal GST; dsDNA, one strand shown. In outline: as §1

The target in the next assay is T5, ELF3 (Homo sapiens, UniProt P78545 1-371).
T5 sequence: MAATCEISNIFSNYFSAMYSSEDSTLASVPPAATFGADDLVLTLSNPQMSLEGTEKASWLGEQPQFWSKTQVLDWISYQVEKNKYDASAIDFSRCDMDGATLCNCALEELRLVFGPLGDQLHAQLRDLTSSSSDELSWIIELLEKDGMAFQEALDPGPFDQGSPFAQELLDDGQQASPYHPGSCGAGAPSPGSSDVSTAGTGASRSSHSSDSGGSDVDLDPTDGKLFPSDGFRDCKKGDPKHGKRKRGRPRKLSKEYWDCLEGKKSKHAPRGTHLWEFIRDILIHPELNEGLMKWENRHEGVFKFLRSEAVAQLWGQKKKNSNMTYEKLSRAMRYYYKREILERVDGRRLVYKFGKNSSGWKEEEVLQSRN
Conditions: protein: recombinant; tags: N-terminal GST; dsDNA, one strand shown. A digest of the protocol: as §1

The next assay addresses CRX (Homo sapiens, UniProt O43186 1-299). Conditions: protein: recombinant; tags: N-terminal GST; dsDNA, one strand shown. In outline: as §1
The next assay concerns the target ETV1 (Homo sapiens, UniProt P50549 1-477). Conditions: protein: recombinant; tags: N-terminal GST; dsDNA, one strand shown. In outline: as §1
A further assay has as its target T6, ERF (Homo sapiens, UniProt P50548 1-548).
T6 sequence: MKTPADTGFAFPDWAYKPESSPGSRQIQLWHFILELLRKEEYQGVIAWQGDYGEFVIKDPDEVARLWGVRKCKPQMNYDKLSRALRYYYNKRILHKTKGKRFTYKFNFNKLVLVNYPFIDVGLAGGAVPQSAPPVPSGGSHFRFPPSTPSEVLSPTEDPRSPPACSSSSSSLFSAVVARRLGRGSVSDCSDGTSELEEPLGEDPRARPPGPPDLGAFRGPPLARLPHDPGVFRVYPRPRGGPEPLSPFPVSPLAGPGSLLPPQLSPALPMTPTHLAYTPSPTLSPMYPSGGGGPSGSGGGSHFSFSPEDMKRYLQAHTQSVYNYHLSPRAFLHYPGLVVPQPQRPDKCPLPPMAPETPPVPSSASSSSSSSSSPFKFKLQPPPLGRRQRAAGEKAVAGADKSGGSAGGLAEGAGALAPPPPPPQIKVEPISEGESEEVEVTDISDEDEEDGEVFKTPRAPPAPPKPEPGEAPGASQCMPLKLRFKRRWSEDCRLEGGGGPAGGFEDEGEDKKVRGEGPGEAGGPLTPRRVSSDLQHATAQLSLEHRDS
The following applies: protein: recombinant; tags: N-terminal GST; dsDNA, one strand shown. In outline: as §1

The next assay has as its target T7, ETV3L (Homo sapiens, UniProt Q6ZN32 1-361).
T7 sequence: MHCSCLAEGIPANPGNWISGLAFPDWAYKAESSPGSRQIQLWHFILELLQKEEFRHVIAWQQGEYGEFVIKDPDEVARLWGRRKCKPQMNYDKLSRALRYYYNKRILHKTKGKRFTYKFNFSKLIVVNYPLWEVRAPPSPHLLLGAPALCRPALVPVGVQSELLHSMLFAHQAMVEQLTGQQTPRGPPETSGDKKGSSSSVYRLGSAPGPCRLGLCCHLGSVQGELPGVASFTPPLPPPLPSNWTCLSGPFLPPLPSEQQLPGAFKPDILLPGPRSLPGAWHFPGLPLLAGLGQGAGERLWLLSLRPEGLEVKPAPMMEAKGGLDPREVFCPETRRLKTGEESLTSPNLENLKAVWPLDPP
Conditions: protein: recombinant; tags: N-terminal GST; dsDNA, one strand shown. In outline: as §1

The next assay concerns the target T8, ETS2 (Homo sapiens, UniProt P15036 1-469).
T8 sequence: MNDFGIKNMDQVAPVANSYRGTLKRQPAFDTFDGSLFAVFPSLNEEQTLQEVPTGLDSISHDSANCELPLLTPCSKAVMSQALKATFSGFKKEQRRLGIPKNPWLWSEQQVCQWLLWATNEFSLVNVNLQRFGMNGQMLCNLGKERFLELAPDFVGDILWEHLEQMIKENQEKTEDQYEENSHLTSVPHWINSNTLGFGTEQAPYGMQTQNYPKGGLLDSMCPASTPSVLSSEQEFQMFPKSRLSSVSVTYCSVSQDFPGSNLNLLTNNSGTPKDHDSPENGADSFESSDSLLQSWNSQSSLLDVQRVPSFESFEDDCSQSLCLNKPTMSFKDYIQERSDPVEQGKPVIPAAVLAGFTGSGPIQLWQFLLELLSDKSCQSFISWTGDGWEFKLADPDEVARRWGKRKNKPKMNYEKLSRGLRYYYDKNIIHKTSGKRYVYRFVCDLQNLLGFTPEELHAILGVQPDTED
The following applies: protein: recombinant; tags: N-terminal GST; dsDNA, one strand shown. In outline:
as §1

Another assay has as its target T9, SPDEF (Homo sapiens, UniProt O95238 1-335).
T9 sequence: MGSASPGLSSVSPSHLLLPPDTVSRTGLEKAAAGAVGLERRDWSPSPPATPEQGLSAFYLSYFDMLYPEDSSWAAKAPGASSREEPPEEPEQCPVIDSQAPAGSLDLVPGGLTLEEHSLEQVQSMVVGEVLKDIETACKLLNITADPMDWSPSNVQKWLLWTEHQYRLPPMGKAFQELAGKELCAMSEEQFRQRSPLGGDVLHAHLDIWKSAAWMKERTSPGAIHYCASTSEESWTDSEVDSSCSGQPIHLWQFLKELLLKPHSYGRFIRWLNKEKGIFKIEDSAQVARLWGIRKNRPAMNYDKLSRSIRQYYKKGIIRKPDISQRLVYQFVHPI
Conditions: protein: recombinant; tags: N-terminal GST; dsDNA, one strand shown. In outline:
as §1

The target in a further assay is T10, ETV7 (Homo sapiens, UniProt Q9Y603 1-341).
T10 sequence: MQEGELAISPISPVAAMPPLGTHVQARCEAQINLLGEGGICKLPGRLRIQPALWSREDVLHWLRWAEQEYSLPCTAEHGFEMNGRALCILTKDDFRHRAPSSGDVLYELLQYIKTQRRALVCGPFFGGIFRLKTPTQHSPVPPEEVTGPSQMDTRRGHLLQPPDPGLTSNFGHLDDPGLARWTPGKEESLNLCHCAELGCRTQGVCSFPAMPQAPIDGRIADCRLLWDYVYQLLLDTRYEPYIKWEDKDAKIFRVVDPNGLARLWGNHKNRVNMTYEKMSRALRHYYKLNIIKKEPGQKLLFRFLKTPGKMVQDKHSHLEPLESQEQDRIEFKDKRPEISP
The following applies: protein: recombinant; tags: N-terminal GST; dsDNA, one strand shown. In outline:
as §1

Another assay concerns the target T11, ELF5 (Homo sapiens, UniProt Q9UKW6-2 1-255).
T11 sequence: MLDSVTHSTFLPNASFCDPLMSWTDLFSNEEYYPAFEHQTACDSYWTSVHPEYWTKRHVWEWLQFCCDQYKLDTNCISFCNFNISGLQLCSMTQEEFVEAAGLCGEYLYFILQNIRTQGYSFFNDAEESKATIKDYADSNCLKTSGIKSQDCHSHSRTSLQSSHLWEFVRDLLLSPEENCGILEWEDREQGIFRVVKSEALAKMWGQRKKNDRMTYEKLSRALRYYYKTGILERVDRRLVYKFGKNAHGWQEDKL
The following applies: protein: recombinant; tags: N-terminal GST; dsDNA, one strand shown. In outline: as §1

In another assay the target is T12, ETV3 (Homo sapiens, UniProt P41162-2 1-143).
T12 sequence: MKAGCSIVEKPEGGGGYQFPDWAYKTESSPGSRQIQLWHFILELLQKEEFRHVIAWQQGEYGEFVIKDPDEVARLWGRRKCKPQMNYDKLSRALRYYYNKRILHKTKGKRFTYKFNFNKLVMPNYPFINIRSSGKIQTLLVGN
The following applies: protein: recombinant; tags: N-terminal GST; dsDNA, one strand shown. In outline: as §1

In the next assay the target is ETV6 (Homo sapiens, UniProt P41212 1-452). The following applies: protein: recombinant; tags: N-terminal GST; dsDNA, one strand shown. In outline: as §1
Sequence of ETV6 (P41212 whole entry): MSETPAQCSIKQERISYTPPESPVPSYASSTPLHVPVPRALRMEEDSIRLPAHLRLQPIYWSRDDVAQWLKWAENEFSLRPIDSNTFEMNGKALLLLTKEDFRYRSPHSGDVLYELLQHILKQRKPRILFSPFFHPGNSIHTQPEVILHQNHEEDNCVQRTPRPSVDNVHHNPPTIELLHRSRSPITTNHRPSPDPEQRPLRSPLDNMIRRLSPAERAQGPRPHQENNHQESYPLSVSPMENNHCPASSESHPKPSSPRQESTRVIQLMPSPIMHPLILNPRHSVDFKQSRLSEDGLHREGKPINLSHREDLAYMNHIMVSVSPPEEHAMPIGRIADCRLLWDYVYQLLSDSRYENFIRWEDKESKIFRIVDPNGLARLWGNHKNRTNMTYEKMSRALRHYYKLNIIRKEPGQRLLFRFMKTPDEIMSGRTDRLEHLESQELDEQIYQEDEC

Sequence of ETV5 (P41161 whole entry): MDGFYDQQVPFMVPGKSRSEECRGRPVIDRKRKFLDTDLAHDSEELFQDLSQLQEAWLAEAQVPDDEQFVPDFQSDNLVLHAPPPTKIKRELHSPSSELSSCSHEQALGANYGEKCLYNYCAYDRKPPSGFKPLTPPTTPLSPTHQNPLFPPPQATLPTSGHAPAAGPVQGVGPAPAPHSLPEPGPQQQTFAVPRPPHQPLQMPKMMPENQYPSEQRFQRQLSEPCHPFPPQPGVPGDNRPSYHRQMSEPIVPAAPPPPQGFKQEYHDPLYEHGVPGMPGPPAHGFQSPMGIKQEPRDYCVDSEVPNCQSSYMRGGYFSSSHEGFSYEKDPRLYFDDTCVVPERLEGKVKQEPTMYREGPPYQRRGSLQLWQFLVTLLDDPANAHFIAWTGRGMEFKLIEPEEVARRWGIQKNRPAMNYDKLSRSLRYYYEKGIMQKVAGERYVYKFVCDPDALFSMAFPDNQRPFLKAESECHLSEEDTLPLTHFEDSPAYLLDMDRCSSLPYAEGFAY
Sequence of ETV1 (P50549 whole entry): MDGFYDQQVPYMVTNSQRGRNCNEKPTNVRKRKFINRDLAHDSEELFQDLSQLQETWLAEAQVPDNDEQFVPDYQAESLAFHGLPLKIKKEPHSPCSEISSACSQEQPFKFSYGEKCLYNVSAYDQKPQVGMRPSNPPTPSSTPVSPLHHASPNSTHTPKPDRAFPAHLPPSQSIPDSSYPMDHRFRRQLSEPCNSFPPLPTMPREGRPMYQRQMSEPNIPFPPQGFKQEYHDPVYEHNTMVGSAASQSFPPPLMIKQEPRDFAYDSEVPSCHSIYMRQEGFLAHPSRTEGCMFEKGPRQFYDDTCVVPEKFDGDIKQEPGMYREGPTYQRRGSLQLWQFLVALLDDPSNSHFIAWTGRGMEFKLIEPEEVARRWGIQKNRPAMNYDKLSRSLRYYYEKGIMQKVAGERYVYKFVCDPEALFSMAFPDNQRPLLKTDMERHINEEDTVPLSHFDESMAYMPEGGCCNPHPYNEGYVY
Sequence of HSF1 (Q00613 whole entry): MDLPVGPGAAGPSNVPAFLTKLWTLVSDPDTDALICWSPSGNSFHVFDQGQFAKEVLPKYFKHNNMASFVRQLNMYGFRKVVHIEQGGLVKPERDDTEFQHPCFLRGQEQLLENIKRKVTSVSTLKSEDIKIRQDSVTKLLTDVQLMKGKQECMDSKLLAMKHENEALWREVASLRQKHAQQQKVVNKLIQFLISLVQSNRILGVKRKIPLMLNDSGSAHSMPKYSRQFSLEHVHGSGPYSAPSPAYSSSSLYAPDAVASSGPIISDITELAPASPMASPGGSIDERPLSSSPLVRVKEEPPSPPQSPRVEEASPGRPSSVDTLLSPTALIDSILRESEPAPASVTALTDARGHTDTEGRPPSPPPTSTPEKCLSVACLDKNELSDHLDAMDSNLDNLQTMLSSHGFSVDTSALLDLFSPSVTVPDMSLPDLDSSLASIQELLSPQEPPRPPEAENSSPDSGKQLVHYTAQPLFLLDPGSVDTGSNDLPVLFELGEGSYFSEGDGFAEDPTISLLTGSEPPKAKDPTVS
Sequence of CRX (O43186 whole entry): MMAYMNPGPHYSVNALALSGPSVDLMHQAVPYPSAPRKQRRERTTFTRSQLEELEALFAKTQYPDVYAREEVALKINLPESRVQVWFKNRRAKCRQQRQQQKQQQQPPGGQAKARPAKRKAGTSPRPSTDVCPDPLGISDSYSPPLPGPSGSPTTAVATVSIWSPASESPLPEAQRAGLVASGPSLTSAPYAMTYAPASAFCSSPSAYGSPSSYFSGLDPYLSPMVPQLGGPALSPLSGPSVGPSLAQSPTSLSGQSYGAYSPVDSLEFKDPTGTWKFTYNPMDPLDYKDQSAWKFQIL
Sequence of ELF4 (Q99607 whole entry): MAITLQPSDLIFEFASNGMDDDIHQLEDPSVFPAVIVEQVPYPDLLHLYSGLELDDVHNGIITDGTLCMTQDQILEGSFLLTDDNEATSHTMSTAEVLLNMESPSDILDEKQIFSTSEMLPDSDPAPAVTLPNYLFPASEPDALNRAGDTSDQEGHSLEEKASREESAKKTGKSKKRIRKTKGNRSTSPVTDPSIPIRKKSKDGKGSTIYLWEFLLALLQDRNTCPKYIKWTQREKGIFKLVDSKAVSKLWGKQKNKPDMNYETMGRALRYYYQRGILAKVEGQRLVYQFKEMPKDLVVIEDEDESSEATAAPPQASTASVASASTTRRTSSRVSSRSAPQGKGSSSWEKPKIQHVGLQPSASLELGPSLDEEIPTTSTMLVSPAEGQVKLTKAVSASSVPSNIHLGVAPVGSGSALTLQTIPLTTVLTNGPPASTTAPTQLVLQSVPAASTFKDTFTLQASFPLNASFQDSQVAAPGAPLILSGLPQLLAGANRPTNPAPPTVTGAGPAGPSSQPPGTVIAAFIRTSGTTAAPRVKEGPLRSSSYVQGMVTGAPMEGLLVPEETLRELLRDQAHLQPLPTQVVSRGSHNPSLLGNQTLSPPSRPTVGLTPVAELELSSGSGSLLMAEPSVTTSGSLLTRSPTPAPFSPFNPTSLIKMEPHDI

Turning to TTCCGC, the binding signal with FEV was 3.1 fold enrichment (6-mer frequency, TF over GST control); in the assay with ETV5, 3.42 fold enrichment (6-mer frequency, TF over GST control); in the assay with HSF1, 1.34 fold enrichment (6-mer frequency, TF over GST control); with SPIC, 3.62 fold enrichment (6-mer frequency, TF over GST control); in the assay with ELF4 it was 2.82 fold enrichment (6-mer frequency, TF over GST control); in the assay with ELK4, 2.57 fold enrichment (6-mer frequency, TF over GST control). Besides, the binding signal with ETV2 was 2.79 fold enrichment (6-mer frequency, TF over GST control); with ELF3, 3.06 fold enrichment (6-mer frequency, TF over GST control); with CRX, 1.26 fold enrichment (6-mer frequency, TF over GST control); with ETV1, 3.17 fold enrichment (6-mer frequency, TF over GST control); in the assay with ERF, 2.75 fold enrichment (6-mer frequency, TF over GST control); with ETV3L it was 2.9 fold enrichment (6-mer frequency, TF over GST control). Further, the binding signal with ETS2 was 3.21 fold enrichment (6-mer frequency, TF over GST control); with SPDEF it was 2.77 fold enrichment (6-mer frequency, TF over GST control); with ETV7, 3.02 fold enrichment (6-mer frequency, TF over GST control); with ELF5, 4.41 fold enrichment (6-mer frequency, TF over GST control); with ETV3, 3.37 fold enrichment (6-mer frequency, TF over GST control); with ETV6 it was 3.62 fold enrichment (6-mer frequency, TF over GST control).
